One assay relates to CRL-7250. The assay can be described thus: Cytotoxic Profiling of Annotated Libraries Using Quantitative High-Throughput Screening (AID 1296008). Further: potency means the concentration at half of the fitted maximal effect. On max response: on the % scale 0 is the no-effect control and ±100 the full control effect. The conditions noted are these: Five cell lines viability, CellTiter-Glo ATP luminescence, 48-72 h; max response: stronger effect = lower value. Put shortly:
(§1)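 Cells exposed to compounds for 48 or 72 hr at 37 degrees Celsius. Viability read as ATP-coupled luminescence with CellTiter-Glo after 10 min at room temperature.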
In general terms: In ATP-based viability assays light output follows the ATP content of the culture.

Another assay has as its system HEK293. Described as above. The conditions noted are these: Five cell lines viability, CellTiter-Glo ATP luminescence, 48-72 h; max response: stronger effect = lower value. The method in brief: as §1
For assay [1], the system named is HaCat. The description is as above. The conditions noted are these: Five cell lines viability, CellTiter-Glo ATP luminescence, 48-72 h; max response: stronger effect = lower value. The method in brief: as §1
A further assay concerns KB-3-1. Described as above. The conditions noted are these: Five cell lines viability, CellTiter-Glo ATP luminescence, 48-72 h; max response: stronger effect = lower value. Put shortly: as §1
The test system of a further assay is NIH3T3. The description is as above. The following applies: Five cell lines viability, CellTiter-Glo ATP luminescence, 48-72 h; max response: stronger effect = lower value. Put shortly: as §1
For assay [2], the system named is HACAT. The assay can be described thus: qHTS assay to identify novel small-molecules to repurpose for Merkel cell carcinoma treatment (AID 1296009). The following applies: MCC and control cell lines, CellTiter-Glo viability, 72 h; series mostly up to 44.8 µM. Put shortly: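 Cells were treated for 72 hr at 37 degree celsius with compounds in 8- or 11-point dose response. Viability was read by CellTiter-Glo luminescence, normalized to no-cell (cytotoxicity) and DMSO controls.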

For the next assay, the system named is W2. The assay can be described thus: qHTS profiling for inhibitors of Plasmodium falciparum proliferation (AID 504749). Further: potency means the concentration at half of the fitted maximal effect. The conditions noted are these: P. falciparum in erythrocytes, SYBR Green DNA, 72 h; series mostly up to 28.7 µM. Put shortly:
(§2)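 P. falciparum-infected erythrocytes (0.3% parasitemia, 2.5% hematocrit) incubated with compound 72 h at 37 C, 5% CO2. Parasite DNA detected by SYBR Green after lysis, overnight at room temperature; normalised to 0.29 uM artemisinin and DMSO.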
In general terms: qHTS replaces the single test concentration by a dilution series.

In the next assay the test system is TAB109. Described as above. The following applies: P. falciparum in erythrocytes, SYBR Green DNA, 72 h; series mostly up to 28.7 µM. The method in brief: as §2
Another assay has as its system TAB113. The description is as above. The following applies: P. falciparum in erythrocytes, SYBR Green DNA, 72 h; series mostly up to 28.7 µM. The method in brief: as §2
In another assay the test system is TAB165. Described as above. The following applies: P. falciparum in erythrocytes, SYBR Green DNA, 72 h; series mostly up to 28.7 µM. The method in brief: as §2

From PubChem BioAssay (NCATS) come the findings set out here.

Values joined by “and” are separate entries in the source; they are usually repeats but may differ in a detail not shown here. Equal values may be shown once. Inconclusive results are not listed. Where a structure was tested more than once in an assay, its records may differ in their call. A number with no mark means an inactive call. Active and inactive are the calls of the source. The call rests on the fitted dose curve; in most records, active means well fitted inhibition curve with a large enough effect; inconclusive means small, poorly fitted or top-dose-only effect; inactive means flat fitted curve, though single readings scatter.
Further: nearly all actives have a fitted effect of over 60% in size.

With `Fc1ccc([C@@H]2CCNC[C@H]2COc2ccc3c(c2)OCO3)cc1`, the max response with CRL-7250 was -5.94%; in the assay on HEK293, -24.9%; with KB-3-1, -16.5% and -9.57%; in the assay with NIH3T3, -13.3%. For the same molecule, the molecule was called inactive in the assay with HaCat [1] and in the assay with HACAT [2].

For the molecule `O=C(CCCN1CCC(O)(c2ccc(Cl)cc2)CC1)c1ccc(F)cc1`, the max response in the assay with CRL-7250 is -7.49% and -12%; with HaCat [1], 2.18%; in the assay with KB-3-1, 1.13%. Moreover, the Potency with HEK293 is 18.8 µM (active); with NIH3T3, 21.1 µM (active). The outcome in the assay on HaCat [1], with NIH3T3 and with HACAT [2] was inactive.

In the case of `CC(C)NCC(O)COc1ccc(CCOCC2CC2)cc1` (stereo not drawn), the Potency in the assay with W2 was 15.1 µM (active). The max response is -5.76% with CRL-7250; -0.0868% and -3.99% in the assay with HEK293; 2.43% in the assay on HaCat [1]; 1.84% in the assay with KB-3-1; 2.13% and -7.76% in the assay on NIH3T3. The result with HaCat [1] and in the assay on HACAT [2] was inactive.

In the case of `Nc1nnc(-c2cccc(Cl)c2Cl)c(N)n1`, the Potency result in the assay on TAB109, in the assay with TAB113, in the assay on TAB165 and in the assay with W2 was “inactive” in each case. For the same molecule, the max response is -7.91% and -8.11% in the assay with CRL-7250; -5.08% and 0.349% with HEK293; 6.78% and 8.12% with KB-3-1. Further, the outcome with HaCat [1], with NIH3T3 and with HACAT [2] was inactive.

For `CN(Cc1cnc2nc(N)nc(N)c2n1)c1ccc(C(=O)N[C@@H](CCC(=O)O)C(=O)O)cc1`, the Potency result in the assay on TAB109 and in the assay on TAB165 was “inactive” in each case. In addition, the Potency in the assay on CRL-7250 was 119 nM (active); in the assay with HEK293, 29.9 nM (active) and 33.2 nM (active); with HaCat [1], 0.418 µM (active); in the assay on KB-3-1, 37.2 nM (active); in the assay with NIH3T3, 266 nM (active) and 332 nM (active).

As to `CN1CCC(=C2c3ccccc3C=Cc3ccccc32)CC1`, the Potency entry in the assay on TAB109, in the assay with TAB113 and with TAB165 was “inactive” throughout. The molecule was called inactive in the assay with CRL-7250, with HaCat [1], in the assay with NIH3T3 and in the assay with HACAT [2]. In the assay on HEK293, the Potency is 10.6 µM (active). Moreover, the max response with HaCat [1] is -1.05%; in the assay with NIH3T3, -0.507%.

Turning to `O=C1c2c(O)ccc(O)c2C(=O)c2c(NCCNCCO)ccc(NCCNCCO)c21`, the Potency with TAB109 is 2.24 µM (active); with TAB113, 3.55 µM (active); in the assay with TAB165 it was 2 µM (active); with W2, 1.81 µM (active); with CRL-7250, 4.18 µM (active) and 1.68 µM (active); with HEK293, 37.2 nM (active) and 15 nM (active). Further, the Potency with HaCat [1] was 0.264 µM (active); in the assay with KB-3-1, 296 nM (active); in the assay on NIH3T3, 59 nM (active) and 21.1 nM (active).

Take `CCN1CCCC1CNC(=O)c1cc(S(=O)(=O)CC)c(N)cc1OC` (stereo not drawn): the molecule was called inactive in the assay on CRL-7250, in the assay on HaCat [1], with NIH3T3 and with HACAT [2]. Besides, the max response with HEK293 was -9.52% and 2.43%; with HaCat [1], -3.32%; with KB-3-1, 8.59%; in the assay with NIH3T3, 4.99%.

Regarding `Cc1cc(C(C)(C)C)cc(C)c1CC1=NCCN1`, the Potency result in the assay with TAB109, in the assay on TAB113 and in the assay on TAB165 was “inactive” throughout. Moreover, the Potency in the assay on W2 is 4.05 µM (active). Also, the max response in the assay with CRL-7250 is -1.37% and -2.32%; in the assay with HEK293, -19.6% and -11.6%; in the assay with KB-3-1, 3.71% and 6.55%; in the assay on NIH3T3, -2.36%. Besides, the outcome with HaCat [1] and in the assay on HACAT [2] was “inactive; activator” each time. In the assay with NIH3T3, the result was inactive.

Turning to `COc1ccccc1N1CCN(CC(O)COc2cccc3ccccc23)CC1` (stereo not drawn), the Potency result in the assay with TAB109 was “inactive”. The figures for the max response in the assay with CRL-7250, in the assay on HaCat [1] and in the assay on NIH3T3 were 4.67%, 3.01% and 0.0963%, respectively.

As to `OCCN1CCN(CCCN2c3ccccc3Sc3ccc(C(F)(F)F)cc32)CC1`, the Potency is 7.08 µM (active) in the assay on TAB109; 8.91 µM (active) with TAB113; 12.6 µM (active) in the assay on TAB165; 1.51 µM (active) with W2; 20600 nM (active) in the assay on KB-3-1; 13.2 µM (active) with NIH3T3. Further, the max response with CRL-7250 was 1.65%; with HaCat [1], -28.3% and -6.1%.

Consider `CN1CCC(=C2c3ccccc3CC(=O)c3sccc32)CC1`, for which the Potency in the assay with W2 is 1.2 µM (active). Moreover, the max response with CRL-7250 is 4.7% and -3.04%; in the assay on HaCat [1], 0.22%; in the assay with KB-3-1, -4.06%; in the assay with NIH3T3 it was -5.39%. Besides, the call in the assay with HaCat [1], in the assay with NIH3T3 and in the assay with HACAT [2] was inactive.

For `CCOC(=O)c1ncn2c1CN(C)C(=O)c1cc(F)ccc1-2`, the Potency result in the assay on TAB109, in the assay with TAB113, in the assay with TAB165 and with W2 was “inactive” in each case.

Regarding `CN1C(C(=O)Nc2ccccn2)=C(O)c2ccccc2S1(=O)=O`, the Potency entry in the assay with TAB109, with TAB113, in the assay with TAB165 and in the assay with W2 was “inactive” throughout. Further, the max response is -1.73% and 2.62% in the assay with CRL-7250; 3.98% in the assay with HEK293; 0.638% and -49.2% in the assay on HaCat [1]; 1.34% in the assay on NIH3T3.

For `Cn1c(=O)c2[nH]cnc2n(C)c1=O`, the Potency result in the assay on TAB109, in the assay on TAB113, with TAB165 and in the assay with W2 was “inactive” each time.

On to `CN1CCN2c3ccccc3Cc3ccccc3C2C1` (stereo not drawn), for which the Potency entry in the assay with TAB109, in the assay on TAB113 and in the assay with TAB165 was “inactive” each time.

With `COc1cc2c(c(OC)c1OC)-c1ccc(OC)c(=O)cc1[C@@H](NC(C)=O)CC2`, the Potency result with TAB109, in the assay with TAB113 and in the assay with TAB165 was “inactive” each time. In addition, the Potency is 0.0188 µM (active) in the assay on HEK293; 23.1 nM (active) and 1 nM (active) in the assay with KB-3-1. For the same molecule, the max response is -105% with HEK293; -4.55% and -18.6% with HaCat [1]; -60% in the assay with NIH3T3.

Consider `CNCCCC12CCC(c3ccccc31)c1ccccc12`, for which the Potency result in the assay with TAB109 and in the assay with TAB113 was “inactive” in each case. For the same molecule, the Potency with W2 was 6.01 µM (active); in the assay on HEK293, 11.9 µM (active) and 16.6 µM (active). In addition, in the assay on HaCat [1], the max response was -20.8% and 4.86%.

As for `CC(C(=O)O)c1cccc(C(=O)c2ccccc2)c1` (stereo not drawn), in the assay on HACAT [2], the result was inactive.

As for `CN(C)C(=O)C(CCN1CCC(O)(c2ccc(Cl)cc2)CC1)(c1ccccc1)c1ccccc1`, the max response in the assay with CRL-7250 was -63.2%. The Potency is 13.2 µM (active) and 10.6 µM (active) in the assay on HEK293; 20900 nM (active) with KB-3-1.
